Results on 40 compounds are retold here after PubChem BioAssay (NCI).

This is part of a sample that, as a whole, favours compounds with a hit. Of some 79,000 tested, about 15% had one in any assay. A number with no mark means an inactive call. Active and inactive are the calls of the source. Cut-off read from the data, not from the text of the source: active = growth inhibition above about 70%; inactive = the rest.

The nature of one assay: NCI Yeast Anticancer Drug Screen. Data for the mec2-1 strain (AID 157). The note with it: S. cerevisiae mec2-1 strain, at 50.0 µM (retest, dose inferred, filed as 5.0), stronger effect = higher value. In short, it runs like this:
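Using mec2-1 yeast: add compound, measure growth, express inhibition versus vehicle-treated cultures.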
For the compound `CCOC(=O)C1C(O)=C(P(=O)(C2=C(O)C(C(=O)OCC)C(c3ccc(OC(C)=O)cc3)C(C(=O)O)C2=O)N(CCCl)CCCl)C(=O)C(C(=O)O)C1c1ccc(OC(C)=O)cc1` (stereo not given), the growth inhibition was 85% (active).
Turning to `c1ccc([As+](c2ccccc2)(c2ccccc2)c2cccc3ccccc23)cc1`, the growth inhibition was 99% (active).
As to `CCCCCCCCc1ccc(OCCN(CCCl)CCCl)cc1`, the growth inhibition is 100% (active).
As for `S=C=NCCc1ccccc1`, the growth inhibition was 18%.
For the compound `COC1=C(Cl)C(=O)c2ccccc2C1=O`, the growth inhibition is 99% (active).
`CN(C)c1ccc(N=Nc2cccc(C(=O)[O-])c2)cc1.CN(C)c1ccc(N=Nc2cccc(C(=O)[O-])c2)cc1.NC1CCCCC1N.O=[N+]([O-])O.[Pt+4]`: the growth inhibition is 98% (active).
`CCOC(=O)c1ccc(N=Cc2ccc(N(CCCl)CCCl)cc2C)cc1`: the growth inhibition is 22%.
Take `O=c1s[se]c2ccccc12`: the growth inhibition is 99% (active).
For `CC1CCC2(OC1)OC1C(O)C3C4CCC5CC(OC6OC(CO)C(OC7OC(CO)C(O)C(OC8OCC(O)C(O)C8O)C7OC7OC(CO)C(O)C(OC8OC(CO)C(O)C(O)C8O)C7O)C(O)C6O)C(O)CC5(C)C4CCC3(C)C1C2C` (stereo not given), the growth inhibition was 99% (active).
Still for that read-out and setting: the result for `CN(C)c1ccc(/C=C/c2cc3scc(-c4ccccc4)[n+]3c3ccccc23)cc1` reads 99% (active); that for `CSCCC([NH-])C(=O)O.CSCCC([NH-])C(=O)O.[Zn+2]` (stereo not given), 1%; that for `O=C(O)CN1CCN(CC(=O)O)CC(=O)[O][Hg][O]C(=O)C1`, 100% (active).
In the case of `Cc1c2ccncc2c(CN(CCCl)CCCl)c2c3ccccc3n(C)c12`, the growth inhibition is 99% (active).
For `COc1ccc(P2(=S)Oc3ccc(C(c4ccccc4)(c4ccccc4)c4ccccc4)cc3O2)cc1` (stereo not given), the growth inhibition is 98% (active).
Take `Cc1cc[n+](C2=C(Nc3c(C)cccc3C)C(=O)c3ccccc3C2=O)cc1`: the growth inhibition was 61%.
Consider `C(#C[PH+](c1ccccc1)c1ccccc1)c1ccccc1.C(#C[PH+](c1ccccc1)c1ccccc1)c1ccccc1.C(#C[PH+](c1ccccc1)c1ccccc1)c1ccccc1.[C-]#[O+].[C-]#[O+].[C-]#[O+].[Cr]`, for which the growth inhibition was 27%.
Take `CC(=O)O.[RuH].c1ccc([PH+](c2ccccc2)c2ccccc2)cc1.c1ccc([PH+](c2ccccc2)c2ccccc2)cc1.c1ccc([PH+](c2ccccc2)c2ccccc2)cc1`: the growth inhibition is 90% (active).
Still for that read-out and setting: the result for `O=C(N/N=C/c1cc(Br)cc(Br)c1[O-])c1ccccc1O.O=C(N/N=C/c1cc(Br)cc(Br)c1[O-])c1ccccc1O.[Ni+2]` reads 98% (active); that for `O=C(C[n+]1ccccc1)C1CCc2ccccc2C1` (stereo not given), -2%; that for `CC(=O)[O-].CC(=O)[O-].O=C(N/N=C/c1cc(Cl)cc(Cl)c1[OH2+])c1ccncc1.[Zn+2]`, 11%.
On the same count and under the same terms, next, `ClCCN(CCCl)CCN1c2ccc3ccccc3c2Sc2ccc3ccccc3c21`: 37%.
On to `C=CCc1cc(Cl)ccc1OC(=O)N(C)C`, for which the growth inhibition was -4%.
Still for that read-out and setting: the result for `CC(=O)[O][Sn]([CH3])([CH3])[c]1ccccc1` reads 50%; that for `NCCNCCNCCNCCN` (tested in a mixture with another compound), 0%; that for `CC(=O)[CH-]C(C)=O.CC(=O)[CH-]C(C)=O.[O-]c1ccccc1.[O-]c1ccccc1.[Ti+4]`, 20%.
Same read-out and setting: next, `NC(=O)c1ccc(C(=O)Nc2ccc([As](=O)(O)O)cc2)cc1`: 3%; `[C-]#[O+].[C-]#[O+].[CH3][Sn]([CH3])[c]1ccccc1.[Fe+5].[c-]1[c-][c-][cH-][c-]1`: 87% (active); `CC(C)(C)S.[Hg]`: 98% (active).
`O=C(O)C(O)(c1ccc(-c2ccccc2)cc1)c1ccc(-c2ccccc2)cc1`: the growth inhibition is 93% (active).
Consider `Cc1ccc2c(-c3ccccc3)c3ccccc3[s+]c2c1`, for which the growth inhibition is 100% (active).
`CCOC(=O)[C]1([Pb]([CH3])([CH3])[CH3])N=NC(C(=O)OC)=C1C(=O)OC` (stereo not given): the growth inhibition was -14%.
With `CCCNC1=C(C)C(=O)C2=C(C1=O)[C@H](COC(N)=O)[C@]1(OC)[C@@H]3N[C@@H]3CN21`, the growth inhibition is 76% (active).
Regarding `CC(=O)c1ccc(-[n+]2c(C)cc(-c3ccccc3)cc2C)cc1`, the growth inhibition is -6%.
As for `CN1C(=O)C23CC4=CC=CC(O)C4N2C(=O)C1(CO)SS3` (stereo not given), the growth inhibition is 100% (active).
Consider `CCN1CCC(O)(c2ccc(O)cc2)C(C(=O)c2ccc(O)cc2)C1` (stereo not given), for which the growth inhibition is 8%.
As to `CCCCCCCC[As](C)(=O)O`, the growth inhibition was -47%.
On the same count and under the same terms, the result for `CCCCCCC(=O)[O][Hg][c]1ccccc1` reads 100% (active); that for `CCC[CH2][Sn]1([CH2]CCC)[O]C(=O)CN=Cc2ccccc2[O]1`, 92% (active); that for `C[C@]12CC[C@H](O)C[C@@H]1CC[C@@H]1[C@@H]2CC[C@]2(C)C(=O)/C(=C/O)C[C@@H]12`, 68%.
For `CC(CCc1ccccc1)NC(C)C(O)c1ccc(O)cc1` (stereo not given), the growth inhibition was 55%.

Still in this assay, the particulars now being: S. cerevisiae mec2-1 strain, at 50.0 µM, stronger effect = higher value.
Turning to `CCOC(=O)C1C(O)=C(P(=O)(C2=C(O)C(C(=O)OCC)C(c3ccc(OC(C)=O)cc3)C(C(=O)O)C2=O)N(CCCl)CCCl)C(=O)C(C(=O)O)C1c1ccc(OC(C)=O)cc1` (stereo not given), the growth inhibition was 71.8% (active).
Turning to `c1ccc([As+](c2ccccc2)(c2ccccc2)c2cccc3ccccc23)cc1`, the growth inhibition was 99.1% (active).
For `CCCCCCCCc1ccc(OCCN(CCCl)CCCl)cc1`, the growth inhibition was 99.4% (active).
Take `S=C=NCCc1ccccc1`: the growth inhibition was 48.4%.
As for `COC1=C(Cl)C(=O)c2ccccc2C1=O`, the growth inhibition is 99.5% (active).
The same measure, in the same setting: the result for `CN(C)c1ccc(N=Nc2cccc(C(=O)[O-])c2)cc1.CN(C)c1ccc(N=Nc2cccc(C(=O)[O-])c2)cc1.NC1CCCCC1N.O=[N+]([O-])O.[Pt+4]` reads 91.7% (active).
`CCOC(=O)c1ccc(N=Cc2ccc(N(CCCl)CCCl)cc2C)cc1`: the growth inhibition is 16.4%.
As for `O=c1s[se]c2ccccc12`, the growth inhibition is 87.1% (active).
Still for that read-out and setting: next, `CC1CCC2(OC1)OC1C(O)C3C4CCC5CC(OC6OC(CO)C(OC7OC(CO)C(O)C(OC8OCC(O)C(O)C8O)C7OC7OC(CO)C(O)C(OC8OC(CO)C(O)C(O)C8O)C7O)C(O)C6O)C(O)CC5(C)C4CCC3(C)C1C2C` (stereo not given): 94% (active); `CN(C)c1ccc(/C=C/c2cc3scc(-c4ccccc4)[n+]3c3ccccc23)cc1`: 99.5% (active); `CSCCC([NH-])C(=O)O.CSCCC([NH-])C(=O)O.[Zn+2]` (stereo not given): 99.2% (active).
With `O=C(O)CN1CCN(CC(=O)O)CC(=O)[O][Hg][O]C(=O)C1`, the growth inhibition is 99.4% (active).
As for `Cc1c2ccncc2c(CN(CCCl)CCCl)c2c3ccccc3n(C)c12`, the growth inhibition was 88.5% (active).
Turning to `COc1ccc(P2(=S)Oc3ccc(C(c4ccccc4)(c4ccccc4)c4ccccc4)cc3O2)cc1` (stereo not given), the growth inhibition is 64.3%.
`Cc1cc[n+](C2=C(Nc3c(C)cccc3C)C(=O)c3ccccc3C2=O)cc1`: the growth inhibition is 73.2% (active).
On to `C(#C[PH+](c1ccccc1)c1ccccc1)c1ccccc1.C(#C[PH+](c1ccccc1)c1ccccc1)c1ccccc1.C(#C[PH+](c1ccccc1)c1ccccc1)c1ccccc1.[C-]#[O+].[C-]#[O+].[C-]#[O+].[Cr]`, for which the growth inhibition was 87% (active).
Still for that read-out and setting: the result for `CC(=O)O.[RuH].c1ccc([PH+](c2ccccc2)c2ccccc2)cc1.c1ccc([PH+](c2ccccc2)c2ccccc2)cc1.c1ccc([PH+](c2ccccc2)c2ccccc2)cc1` reads 70.9% (active); that for `O=C(N/N=C/c1cc(Br)cc(Br)c1[O-])c1ccccc1O.O=C(N/N=C/c1cc(Br)cc(Br)c1[O-])c1ccccc1O.[Ni+2]`, 87% (active).
With `O=C(C[n+]1ccccc1)C1CCc2ccccc2C1` (stereo not given), the growth inhibition was 5.7%.
Take `CC(=O)[O-].CC(=O)[O-].O=C(N/N=C/c1cc(Cl)cc(Cl)c1[OH2+])c1ccncc1.[Zn+2]`: the growth inhibition was 48.4%.
On the same count and under the same terms, next, `ClCCN(CCCl)CCN1c2ccc3ccccc3c2Sc2ccc3ccccc3c21`: 16.5%; `C=CCc1cc(Cl)ccc1OC(=O)N(C)C`: 3.45%.
In the case of `CC(=O)[O][Sn]([CH3])([CH3])[c]1ccccc1`, the growth inhibition was 82.8% (active).
For the compound `NCCNCCNCCNCCN` (tested in a mixture with another compound), the growth inhibition is 25.8%.
With `CC(=O)[CH-]C(C)=O.CC(=O)[CH-]C(C)=O.[O-]c1ccccc1.[O-]c1ccccc1.[Ti+4]`, the growth inhibition is 0.3%.
As to `NC(=O)c1ccc(C(=O)Nc2ccc([As](=O)(O)O)cc2)cc1`, the growth inhibition is -26.7%.
Same read-out and setting: the result for `[C-]#[O+].[C-]#[O+].[CH3][Sn]([CH3])[c]1ccccc1.[Fe+5].[c-]1[c-][c-][cH-][c-]1` reads 98% (active); that for `CC(C)(C)S.[Hg]`, 99.7% (active); that for `O=C(O)C(O)(c1ccc(-c2ccccc2)cc1)c1ccc(-c2ccccc2)cc1`, 97% (active).
Turning to `Cc1ccc2c(-c3ccccc3)c3ccccc3[s+]c2c1`, the growth inhibition was 99.3% (active).
Take `CCOC(=O)[C]1([Pb]([CH3])([CH3])[CH3])N=NC(C(=O)OC)=C1C(=O)OC` (stereo not given): the growth inhibition is -2.15%.
On to `CCCNC1=C(C)C(=O)C2=C(C1=O)[C@H](COC(N)=O)[C@]1(OC)[C@@H]3N[C@@H]3CN21`, for which the growth inhibition is 38.9%.
Consider `CC(=O)c1ccc(-[n+]2c(C)cc(-c3ccccc3)cc2C)cc1`, for which the growth inhibition was -7.4%.
Consider `CN1C(=O)C23CC4=CC=CC(O)C4N2C(=O)C1(CO)SS3` (stereo not given), for which the growth inhibition is 95% (active).
Turning to `CCN1CCC(O)(c2ccc(O)cc2)C(C(=O)c2ccc(O)cc2)C1` (stereo not given), the growth inhibition was 82.6% (active).
As for `CCCCCCCC[As](C)(=O)O`, the growth inhibition is 2.85%.
Turning to `CCCCCCC(=O)[O][Hg][c]1ccccc1`, the growth inhibition was 99.7% (active).
The same measure, in the same setting: next, `CCC[CH2][Sn]1([CH2]CCC)[O]C(=O)CN=Cc2ccccc2[O]1`: 92% (active); `C[C@]12CC[C@H](O)C[C@@H]1CC[C@@H]1[C@@H]2CC[C@]2(C)C(=O)/C(=C/O)C[C@@H]12`: 97.1% (active).
As to `CC(CCc1ccccc1)NC(C)C(O)c1ccc(O)cc1` (stereo not given), the growth inhibition is 28.6%.
